Experiment in all cases: yeast three-hybrid, YBZ-1, SC-Leu-His + 0.5 mM 3-AT, 4 days
Conditions in all cases: tags: N-Gal4 AD-HA kept; label: inside an RPR1-promoter hybrid RNA with tandem MS2 sites; ssRNA

The target of one test is PUM1 PUF domain R7-RRI (Homo sapiens, UniProt Q14671 828-1176, S1079R;N1080R;E1083I). The procedure, abridged:
(§1)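 The interaction score is the log change in how often each variant appears, from input to selection. Frequencies came from PCR-amplified, Illumina-sequenced repeat regions of Pumilio-1 PUF domain libraries grown in strain YBZ-1 (LexA–MS2 coat fusion, HIS3 reporter) alongside matching RNA elements. Input plates were SC-Leu and selection plates were SC-Leu-His + 0.5 mM 3-AT, each for four days, and the log2 calculation used a pseudocount of 1 where a variant was absent.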

The target in a further test is PUM1 PUF domain R5-QLR (Homo sapiens, UniProt Q14671 828-1176, C1007Q;R1008L;Q1011R). Summed up: as §1
Another test has as its target PUM1 PUF domain R3-DAK (Homo sapiens, UniProt Q14671 828-1176, C935D;R936A;Q939K). The procedure, abridged:
as §1

Another test addresses PUM1 PUF domain R2-AFW (Homo sapiens, UniProt Q14671 828-1176, N899A;Y900F;Q903W). The procedure, abridged:
as §1

In a further test the target is PUM1 PUF domain R1-KGR (Homo sapiens, UniProt Q14671 828-1176, S863K;R864G;Q867R). Summed up:
as §1

The next test addresses PUM1 PUF domain R5-DFV (Homo sapiens, UniProt Q14671 828-1176, C1007D;R1008F;Q1011V). The procedure, abridged:
as §1

Sequence of PUM1 PUF domain R1-KGR (Q14671 828-1176 S863K/R864G/Q867R): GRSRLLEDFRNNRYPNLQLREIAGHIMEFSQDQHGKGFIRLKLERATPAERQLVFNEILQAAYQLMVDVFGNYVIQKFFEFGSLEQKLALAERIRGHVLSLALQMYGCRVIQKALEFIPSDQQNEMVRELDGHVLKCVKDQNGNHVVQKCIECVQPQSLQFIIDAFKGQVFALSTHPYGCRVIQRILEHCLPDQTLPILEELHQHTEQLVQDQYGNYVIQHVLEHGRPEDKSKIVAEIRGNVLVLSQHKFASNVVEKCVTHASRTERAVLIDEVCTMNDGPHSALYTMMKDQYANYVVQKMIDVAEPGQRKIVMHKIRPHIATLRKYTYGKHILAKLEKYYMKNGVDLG
Sequence of PUM1 PUF domain R5-DFV (Q14671 828-1176 C1007D/R1008F/Q1011V): as the sequence (Q14671 828-1176 S863K/R864G/Q867R) above, with K36S, G37R, R40Q, C180D, R181F, Q184V counted along it

Consider “GGCUAGAACUAGUGGAUCCCCCGGCGCCCGGCGGCUCGAGCCCGGGUAAGUCUAAAUAGUCUGCAUGCCGCCGGGCGCCAUGCCUGCAGGUCGACUCUAGAAAACAUG”, for which, in the test with PUM1 PUF domain R7-RRI, the binding signal is 5.69 log2 enrichment (interaction score).

In the case of “GGCUAGAACUAGUGGAUCCCCCGGCGCCCGGCGGCUCGAGCCCGGGUAAGUGUCAAUAGUCUGCAUGCCGCCGGGCGCCAUGCCUGCAGGUCGACUCUAGAAAACAUG”, the binding signal in the test with PUM1 PUF domain R5-QLR is 6.43 log2 enrichment (interaction score).

Take “GGCUAGAACUAGUGGAUCCCCCGGCGCCCGGCGGCUCGAGCCCGGGUAAGUGUAAUUAGUCUGCAUGCCGCCGGGCGCCAUGCCUGCAGGUCGACUCUAGAAAACAUG”: in the test with PUM1 PUF domain R3-DAK, the binding signal is 3.6 log2 enrichment (interaction score).

With “GGCUAGAACUAGUGGAUCCCCCGGCGCCCGGCGGCUCGAGCCCGGGUAAGUGUAAAAAGUCUGCAUGCCGCCGGGCGCCAUGCCUGCAGGUCGACUCUAGAAAACAUG”, the binding signal with PUM1 PUF domain R2-AFW was 4.3 log2 enrichment (interaction score).

On to “GGCUAGAACUAGUGGAUCCCCCGGCGCCCGGCGGCUCGAGCCCGGGUAAGUGUAAAGAGUCUGCAUGCCGCCGGGCGCCAUGCCUGCAGGUCGACUCUAGAAAACAUG”, for which the binding signal with PUM1 PUF domain R2-AFW was 1.14 log2 enrichment (interaction score).

As for “GGCUAGAACUAGUGGAUCCCCCGGCGCCCGGCGGCUCGAGCCCGGGUAAGUGUAAAUCGUCUGCAUGCCGCCGGGCGCCAUGCCUGCAGGUCGACUCUAGAAAACAUG”, in the test with PUM1 PUF domain R1-KGR, the binding signal was 3.57 log2 enrichment (interaction score).

As to “GGCUAGAACUAGUGGAUCCCCCGGCGCCCGGCGGCUCGAGCCCGGGUAAGUGUGAAUAGUCUGCAUGCCGCCGGGCGCCAUGCCUGCAGGUCGACUCUAGAAAACAUG”, in the test with PUM1 PUF domain R5-DFV, the binding signal was 3.55 log2 enrichment (interaction score).

(Values after PMC8384837, “Expanding the binding specificity for RNA recognition by a PUF domain”.)
